Several values for one entry are separate records, joined by “and”; a condition that tells them apart may be missing. Identical values can stand only once. Counter-ions that a name gives are not always drawn.
Tests used:
Experiment in all cases: cell viability relative to vehicle control; higher = less cytotoxic
Conditions in all cases: 10 µM
K562 = test system: K562
Summary of the method: (§1)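 CRISPR-edited SRSF2 P95 mutant and isogenic wild-type clones of four leukaemia lines were screened against Selleck bioactive, kinase and epigenetic probe libraries, with identity-inconsistent compounds removed. Compounds were acoustically dispensed into 384-well plates at a single 10 µM dose, with 2000 cells in 50 µL medium per well. After 48 h, supernatant was removed and CellTiter-Glo luminescence was read. Viability was expressed as percent of the on-plate DMSO vehicle control, analysed in Genedata Screener.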

MARIMO = test system: MARIMO
Summary of the method: as §1

MOLM14 = test system: MOLM14
Summary of the method: as §1

OCI-AML2 = test system: OCI-AML2
Summary of the method: as §1

| Structure (SMILES) | cell viability (K562; SRSF2 genotype: SRSF2 P95H/wt) | cell viability (K562; SRSF2 genotype: SRSF2 wt/wt) [%] | cell viability (MARIMO; SRSF2 genotype: SRSF2 P95H/wt) [%] | cell viability (MARIMO; SRSF2 genotype: SRSF2 wt/wt) [%] | cell viability (MOLM14; SRSF2 genotype: SRSF2 P95H/wt) [%] | cell viability (MOLM14; SRSF2 genotype: SRSF2 wt/wt) [%] | cell viability (OCI-AML2; SRSF2 genotype: P95H/wt) [%] | cell viability (OCI-AML2; SRSF2 genotype: wt/wt) [%] |
| --- | --- | --- | --- | --- | --- | --- | --- | --- |
| CC(=O)Oc1cccc2ccccc12 [1-Naphthyl acetate] | 90.4% and 85.3% | 95.8 | 92.4 | 97.5 | 93.7 | 93.8 | 93.3 | 90.8 |
| CCCCC(=O)OCC(=O)[C@H]1[C@H](C)C[C@H]2[C@@H]3C[C@H](F)C4=CC(=O)C=C[C@]4(C)[C@@]3(F)[C@@H](O)C[C@@]21C [Diflucortolone valerate] | 96.5% and 92.7% | 104 | 95.1 | 98.2 | 92 | 96 | 99.4 | 118 |
| CC(C)CCN1c2nc(Nc3cc(F)c(O)c(F)c3)ncc2N(C)C(=O)C1C (stereo unspecified) | 49.8% and 63.1% | 64.1 | 33.9 | 35.3 | 11.4 | 4.4 | 16.2 | 20.7 |
| O=C(O)Cc1cccc2ccccc12 [1-Naphthaleneacetic acid] | 98% and 100% | 98.1 | 95.7 | 98.3 | 106 | 97.5 | 104 | 97.4 |
| Fc1ccc(Cn2c(Cl)nc3ccccc32)cc1 [2-Chloro-1-(4-fluorobenzyl)benzimidazole] | 77.4% and 80.8% | 86.5 | 64.6 | 64.5 | 77.2 | 84 | 28.5 | 36.5 |
| CCCCc1nc(C)c(CC(=S)N(C)C)c(=O)n1Cc1ccc(-c2ccccc2-c2nnn[nH]2)cc1 [Fimasartan] | 100% and 107% | 106 | 108 | 109 | 101 | 103 | 106 | 93.1 |
| COc1ccc(O)cc1 [Mequinol] | 103% and 95.3% | 106 | 91.1 | 100 | 95.6 | 96.9 | 90.4 | 103 |
| CC1(COc2ccc3c(c2)ncn3-c2ccc3cccc(N4CCC(N)CC4)c3n2)COC1 | 84.9% and 68.8% | 71.4 | 5.64 | 16.6 | 5.66 | 1.2 | 14.6 | 13 |
| CCCCCCCC(=O)CCc1ccc(O)c(OC)c1 [6-Paradol] | 93.9% and 99.3% | 104 | 93.3 | 99.7 | 94.3 | 104 | 94.1 | 91.6 |
| COc1cc2c(c(OC)c1OC)-c1c(cc3c(c1OC)OCO3)CC(C)C(C)C2 (stereo unspecified) [Schisandrin B] | 76.4% and 76% | 74.8 | 71.8 | 86 | 73 | 76.2 | 90.8 | 84.9 |
| O=C(Nc1ccccc1)Nc1ccc(-c2ccc(C(=O)[C@@H]3CCC[C@H]3C(=O)O)cc2)cc1 | 96.9% and 97.6% | 98.8 | 106 | 106 | 102 | 103 | 103 | 109 |
| O=c1ccc2ccc(O)cc2[nH]1 [7-Hydroxycarbostyril] | 95.8% and 92.9% | 101 | 95.4 | 101 | 95 | 101 | 91.2 | 107 |
| COc1cc(N)c(Cl)cc1C(=O)NC1CCN(CCCOc2ccc(F)cc2)CC1OC (stereo unspecified) [Cisapride hydrate] | 93.4% and 92.3% | 95.5 | 93.3 | 105 | 99.8 | 102 | 105 | 99.8 |
| Cc1cccc(Nc2cc(Cl)nc(SCC(=O)O)n2)c1C | 95.6% and 95.5% | 97.2 | 98.9 | 99.9 | 95.9 | 98.5 | 90.3 | 94.4 |
| CC1=C(/C=C/C(C)=C/C=C/C(C)=C/C(=O)O)C(C)(C)CCC1 [All-trans Retinoic Acid (Tretinoin)] | 88.7% and 90.3% | 93 | 68.7 | 73.6 | 54.2 | 75.3 | 11.3 | 37.4 |
| O=C1Nc2ccccc2C1=O [Isatin] | 97.1% and 106% | 100 | 101 | 105 | 103 | 105 | 106 | 96.5 |
| Cc1cc(C)cc(Oc2ccc(CNC(=O)[C@H](C)N)cc2C)c1 | 85.9% and 95.5% | 93.9 | 86.5 | 87.8 | 78.1 | 94.3 | 75.5 | 83.3 |
| C[C@@H]1CC[C@@]2(OC1)O[C@H]1C[C@H]3[C@@H]4CC=C5C[C@@H](O[C@@H]6O[C@H](CO)[C@@H](O[C@@H]7O[C@@H](CO)[C@H](O)[C@H]7O)[C@H](O)[C@H]6O[C@@H]6O[C@@H](C)[C@H](O)[C@@H](O)[C@H]6O)CC[C@]5(C)[C@H]4CC[C@]3(C)[C@H]1[C@@H]2C [Polyphyllin I] | 0.33% | 0.31 | 0.37 | 0.67 | 0.32 | 0.29 | 0.21 | 0.36 |
| Cc1ccc(Nc2nccc(N(C)c3ccc4c(C)n(C)nc4c3)n2)cc1S(N)(=O)=O [Pazopanib] | 84.1% and 94.1% | 85.8 | 96 | 104 | 69.4 | 83 | 73.8 | 71.2 |
| Cc1nnc(C(=O)NC(C)(C)c2nc(C(=O)NCc3ccc(F)cc3)c(O)c(=O)n2C)o1 [Raltegravir (MK-0518)] | 101% and 94.3% | 94.6 | 95.8 | 103 | 98.1 | 93.5 | 95.4 | 98 |
| CCCCOCc1ccc(O)c(OC)c1 [Vanillyl Butyl Ether] | 98.9% and 92.9% | 101 | 97.6 | 106 | 98.8 | 101 | 93.1 | 109 |
| CCN1CC(CCN2CCOCC2)C(c2ccccc2)(c2ccccc2)C1=O (stereo unspecified) [Doxapram HCl] | 104% and 111% | 112 | 112 | 111 | 104 | 109 | 111 | 95.4 |
| CCN1CCN(Cc2ccc(C(=O)Nc3ccc(C)c(Oc4ccc5c(c4)CC(=O)N5)c3)cc2C(F)(F)F)CC1 | 4.41% and 19.5% | 9.71 | 70.5 | 82.1 | 46.6 | 45 | 45 | 44.8 |
| Oc1cccc(O)c1O [Pyrogallol] | 96.9% and 103% | 102 | 108 | 104 | 102 | 104 | 102 | 112 |

| Structure (SMILES) | cell viability (K562; SRSF2 genotype: SRSF2 P95H/wt) | cell viability (K562; SRSF2 genotype: SRSF2 wt/wt) [%] | cell viability (MARIMO; SRSF2 genotype: SRSF2 P95H/wt) [%] | cell viability (MARIMO; SRSF2 genotype: SRSF2 wt/wt) [%] | cell viability (MOLM14; SRSF2 genotype: SRSF2 P95H/wt) [%] | cell viability (MOLM14; SRSF2 genotype: SRSF2 wt/wt) [%] | cell viability (OCI-AML2; SRSF2 genotype: P95H/wt) [%] | cell viability (OCI-AML2; SRSF2 genotype: wt/wt) [%] |
| --- | --- | --- | --- | --- | --- | --- | --- | --- |
| COc1cc(Nc2c(C#N)cnc3cc(OCCCN4CCN(C)CC4)c(OC)cc23)c(Cl)cc1Cl [Bosutinib (SKI-606)] | 2.19% and 3.5% | 3.73 | 38.5 | 37.6 | 7.61 | 11.1 | 1.53 | 7.73 |
| CC(CNC(=O)c1cccnc1)NC(=O)c1cccnc1 (stereo unspecified) [Nicaraven] | 100% and 95.4% | 107 | 106 | 108 | 101 | 104 | 101 | 98.4 |
| O=C(Nc1ccc(Oc2ccc(Cl)cc2)c(Cl)c1)c1cc(I)cc(I)c1O [Rafoxanide] | 85.2% and 95.8% | 97.9 | 101 | 111 | 80.4 | 108 | 105 | 101 |
| C=CC(=O)Nc1cc2c(Nc3ccc(F)c(Cl)c3)ncnc2cc1OCCCN1CCOCC1 [CI-1033 (Canertinib)] | 66.7% and 78.1% | 61.7 | 52 | 61.5 | 12.8 | 15.9 | 27.6 | 31.4 |
| OC[C@@H](O)[C@@H](O[C@H]1O[C@H](CO)[C@@H](O)[C@H](O)[C@H]1O)[C@H](O)[C@@H](O)CO [Maltitol] | 98.2% and 88.7% | 98.6 | 99.6 | 105 | 99.6 | 99.9 | 96.8 | 107 |
| Nc1ccn([C@@H]2CS[C@H](CO)O2)c(=O)n1 [Lamivudine (Epivir)] | 100% and 99.5% | 102 | 105 | 104 | 99.8 | 105 | 106 | 114 |
| O=c1cc(-c2ccccc2)oc2c1ccc1ccccc12 [alpha-Naphthoflavone] | 94.2% and 87.3% | 95.9 | 90.5 | 96.5 | 117 | 109 | 86.5 | 99.7 |
| NN1CC(=O)NC1=O [1-Aminohydantoin Hydrochloride] | 103% | 97.1 | 99.8 | 106 | 97.1 | 101 | 89.2 | 106 |
| CC(N)C12CC3CC(CC(C3)C1)C2 (stereo unspecified) [Rimantadine (Flumadine)] | 101% and 98.2% | 108 | 98.9 | 104 | 99.8 | 102 | 89.8 | 96.6 |
| CCn1cc(NC(=S)Nc2cc(Cl)ccc2OC)c(C(N)=O)n1 | 92% and 90.5% | 89.8 | 99.1 | 99.4 | 96.9 | 95 | 95.2 | 92.5 |
| COC(=O)c1c2c(c3ccccc3c1O)OC(C)(C)C=C2 [Rubimaillin] | 86.1% and 90% | 79.6 | 20 | 39.7 | 2.68 | 3.56 | 28.1 | 41.4 |
| CC(=O)Nc1nc2c(Oc3cc(-c4ccc(C(F)(F)F)cc4)ncn3)cccc2s1 | 99.6% and 93% | 88 | 93.3 | 103 | 95.9 | 97.7 | 90.6 | 88.9 |
| O=C(Nc1ccncc1)c1cc([N+](=O)[O-])ccc1Cl | 102% and 101% | 91.5 | 106 | 102 | 70.5 | 106 | 83.2 | 73.9 |
| CCCCCCCCCCCCCCCCO [1-Hexadecanol] | 102% and 92.5% | 98.6 | 100 | 109 | 101 | 103 | 94.5 | 116 |
| O=S(=O)(O)CCS [Mesna (Uromitexan, Mesnex)] | 107% and 96% | 103 | 94.2 | 110 | 104 | 100 | 92 | 104 |
| C/C1=C\CC[C@]23O[C@H]2[C@@H](OC3=O)c2c(C)coc2C1 [Linderane] | 109% and 104% | 112 | 104 | 99.6 | 117 | 108 | 103 | 101 |
| COC(=O)N[C@H](C(=O)N[C@@H](Cc1ccccc1)[C@@H](O)CN(Cc1ccc(-c2ccccn2)cc1)NC(=O)[C@@H](NC(=O)OC)C(C)(C)C)C(C)(C)C [Atazanavir sulfate] | 97.1% and 109% | 102 | 93.5 | 118 | 103 | 104 | 94.5 | 97.3 |
| C[C@H]1CNC(=O)c2cnn3ccc(nc23)N[C@H](C)c2cc(F)ccc2O1 | 14.4% and 36.7% | 18 | 48.6 | 51.6 | 9.21 | 5.47 | 8.06 | 19.4 |
| COc1cc(OCc2cccc(-c3ccccc3)c2C)cc(OC)c1CN1CCCC[C@H]1C(=O)O [PD-1/PD-L1 inhibitor 1] | 87.3% and 92.7% | 100 | 83.7 | 85.2 | 89.8 | 95.3 | 68.2 | 73.2 |
| CN(C)CCC=C1c2ccccc2C(C)(C)c2ccccc21 [Melitracen hydrochloride] | 68.2% and 69.9% | 82.3 | 62.9 | 69.7 | 63.8 | 77.6 | 61.3 | 65.3 |
| O=c1ccn(C2OC(CO)C(O)C2O)c(=O)[nH]1 (stereo unspecified) | 90.3% and 93.8% | 99.6 | 99.2 | 97.5 | 100 | 100 | 100 | 95.4 |
| COc1cc(C2Oc3ccc(C4Oc5cc(O)cc(O)c5C(=O)C4O)cc3OC2CO)ccc1O (stereo unspecified) [Isosilybin] | 92.6% and 89.8% | 85.4 | 99 | 106 | 104 | 98.9 | 96.8 | 95.3 |
| CC(=O)Nc1cccc2c1c(Sc1ccc(Cl)cc1)c(C)n2CC(=O)O | 108% and 110% | 100 | 108 | 112 | 105 | 106 | 101 | 108 |
